This passage reports Potency and activity (max response) results from PubChem BioAssay (NCATS).

Values joined by “and” are separate entries in the source; they are usually repeats but may differ in a detail not shown here. Equal values may be shown once. Records with an inconclusive call do not appear. A number with no mark means an inactive call. Active and inactive are the calls of the source. The call rests on the fitted dose curve; in most records, active means well fitted curve in the direction sought with a large enough effect; inconclusive means small, poorly fitted or top-dose-only effect, or another doubt; inactive means no such curve, though single readings can be large; an effect the other way counts as inactive or inconclusive.

Test [1] can be described thus: Viability qHTS for spleen associated tyrosine kinase inhibitor (SYKi) naive MV4-11 cells (AID 1963823). Further: nearly all actives have a fitted effect of over 40% in size. In outline:
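Compounds were dispensed acoustically onto plates, MV4-11 cells (SYKi-naive) added at 500 per well, and plates incubated 72 hr at 37 C. CellTiter-Glo was added and luminescence measured after 10 min.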
A general note: qHTS replaces the single test concentration by a dilution series.

Test [2] can be described thus: Cellular viability qHTS for adrenocortical cancer (ACC) cell line SW-13 (AID 1963989). Further: nearly all actives have a fitted effect of over 65% in size.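 On activity (max response): cells grown in serum-free medium with ITS supplement; on the % scale 0 is the no-effect control and ±100 the full control effect.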 The following applies: SW-13 ACC cells viability, CellTiter-Glo, 48 h; activity (max response): hits give low values. A digest of the protocol:
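48 h treatment, SW-13 in ITS/DMEM serum-free; doses up to 46 uM; readout CellTiter-Glo luminescence; curve fit four-parameter logistic.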

A short description of test [3]: Cellular viability qHTS for adrenocortical cancer (ACC) cell line NCI-H295R (AID 1963990). Further: nearly all actives have a fitted effect of over 60% in size. A digest of the protocol:
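Compound titrations (up to 46 uM final) are applied to NCI-H295R cultures for 48 h at 37C. Viable cell number is estimated by CellTiter-Glo signal, normalised to DMSO and doxorubicin controls.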
Potency means the concentration at half of the fitted maximal effect.

Regarding `CC(C)(O)CS(=O)(=O)Nc1ccc2c(c1)CCN(C(=O)COc1cccnc1)C2`, the Potency was 0.0209 µM (active) in test [1], 282 nM (active) in test [2] and 112 nM (active) in test [3].

As to `CC(=O)OCC(=O)[C@@]1(O)CC[C@H]2[C@@H]3CCC4=CC(=O)C=C[C@]4(C)[C@H]3[C@@H](O)C[C@@]21C`, the Potency entry in test [1] and in test [3] was “inactive” each time. In test [2], the activity (max response) was 1.48% and -12.4%.

With `CCOC(=O)[C@H](CCc1ccccc1)N[C@@H](C)C(=O)N1Cc2cc(OC)c(OC)cc2C[C@H]1C(=O)O`, the Potency result in test [1] and in test [3] was “inactive” each time. For the same compound, in test [2], the activity (max response) was 2.85%.

As to `OCc1ccc(Cl)cc1Cl`, the Potency in test [1] was 0.0067 µM (active). Besides, the activity (max response) in test [2] is -2%. Moreover, the Potency result in test [3] was “inactive”.

With `CC(C)c1c(C(=O)Nc2ccccc2)c(-c2ccccc2)c(-c2ccc(F)cc2)n1CC[C@@H](O)C[C@@H](O)CC(=O)O`, the Potency in test [1] was 2.99 µM (active) and 1.93 µM (active) and 1.82 µM (active). Moreover, the activity (max response) in test [2] was -20.9% and -15.4%. Besides, in test [3], the Potency entry is “inactive”.

As to `COc1cc2c(cc1OCCCN1CCCC1)N=C(N)C21CCC1`, the Potency entry in test [1] and in test [3] was “inactive” each time. In test [2], the activity (max response) is -9.17%.

With `CC(C(=O)O)c1ccc(/C=C2\CCCCC2=O)cc1` (centres undefined), the Potency entry in test [1] and in test [3] was “inactive” throughout. Besides, in test [2], the activity (max response) was 8.31%.

For `O=C1CC2(CCCC2)CC(=O)N1CCCCN1CCN(c2ncccn2)CC1`, the Potency in test [1] is 9.44 µM (active). Moreover, the activity (max response) in test [2] was -4.13%. The Potency result in test [3] is “inactive”.

For the compound `COCc1c(C(C)C)nc(C(C)C)c(/C=C/[C@@H](O)C[C@@H](O)CC(=O)O)c1-c1ccc(F)cc1`, the results for the Potency in test [1], in test [2] and in test [3] were 0.168 µM (active), 2590 nM (active) and 1160 nM (active), respectively.

`O=C(CCCN1CC=C(n2c(=O)[nH]c3ccccc32)CC1)c1ccc(F)cc1`: the Potency entry in test [1] and in test [3] was “inactive” in each case. Besides, the activity (max response) in test [2] is -10.3%.

For `Nc1ccc(C(=O)Oc2ccccc2)c(O)c1`, the Potency entry in test [1] and in test [3] was “inactive” each time. The activity (max response) in test [2] was -6.48%.

Regarding `COC(=O)[C@@H]1[C@H]2C[C@H]3c4[nH]c5ccccc5c4CCN3C[C@@H]2CC[C@@H]1O`, the Potency result in test [1] and in test [3] was “inactive” throughout. In addition, the activity (max response) in test [2] was -16.5%.

`COC(=O)[C@@H]1CC2=CC(=O)CC[C@]2(C)[C@@]23O[C@@H]2C[C@@]2(C)[C@@H](CC[C@@]24CCC(=O)O4)[C@H]13`: the Potency entry in test [1] and in test [3] was “inactive” throughout. Besides, in test [2], the activity (max response) is -0.519% and -3.74%.

As to `COc1cc(OC)nc(O[C@H](C(=O)O)C(OC)(c2ccccc2)c2ccccc2)n1`, the Potency entry in test [1] and in test [3] was “inactive” in each case. In test [2], the activity (max response) is 12.1%.

Take `CSC[C@H]1CN(Cc2c[nH]c3c(N)ncnc23)C[C@@H]1O`: the Potency entry in test [1] and in test [3] was “inactive” in each case. In test [2], the activity (max response) is -14.7%.

Consider `CCCCCCCCCCCCCCCCCCOCC(O)CO` (centres undefined), for which the Potency result in test [1] and in test [3] was “inactive” in each case. Moreover, the activity (max response) in test [2] is 15%.

Turning to `Nc1ccc(/C=C/C(=O)NCc2cc3cc(-c4ccc(C(=O)N5CCC(F)(F)CC5)cc4)cc(-c4ccc(F)cc4)c3o2)cn1`, the Potency in test [1] is 148 nM (active) and 184 nM (active); in test [2], 1120 nM (active); in test [3], 1000 nM (active).

For the compound `CCCC(CCC)(C(=O)OCC)C(=O)OCC`, the Potency entry in test [1] and in test [3] was “inactive” each time. Besides, in test [2], the activity (max response) is 12.5%.

For `CCOc1ccccc1OCCN[C@H](C)Cc1ccc(OC)c(S(N)(=O)=O)c1`, the Potency result in test [1] and in test [3] was “inactive” each time. Also, the activity (max response) in test [2] was 2.5%.

As for `CC(N)C(=O)OC(C)(C)Cc1ccc(Cl)cc1` (centres undefined), the Potency entry in test [1] and in test [3] was “inactive” in each case. The activity (max response) in test [2] was 12.9%.

In the case of `CCC[C@H](N[C@H]1CCc2cc(F)cc(F)c2C1)C(=O)Nc1cn(C(C)(C)CNCC(C)(C)C)cn1`, the Potency in test [1] was 8.33 µM (active); in test [2] it was 14100 nM (active); in test [3], 25100 nM (active).

Turning to `CN(C)C(N)=NC(=N)N`, the Potency result in test [1] and in test [3] was “inactive” in each case. Moreover, in test [2], the activity (max response) is 1.52%.

Take `O=C(O)c1ccc(CN2CCC(CN[C@@H]3C[C@H]3c3ccccc3)CC2)cc1`: the Potency entry in test [1] and in test [3] was “inactive” in each case. In addition, in test [2], the activity (max response) is 7.26%.

For `CC(C)(C)NC[C@H](O)COc1cccc2c1CCCC2=O`, the Potency in test [1] was 11.9 µM (active). Also, the activity (max response) in test [2] was -13.3%. The Potency result in test [3] was “inactive”.

For `CC(CCc1ccc2c(c1)OCO2)NN` (centres undefined), the Potency result in test [1] and in test [3] was “inactive” each time. For the same compound, the activity (max response) in test [2] is 9.04%.

In the case of `CCN1CCN(Cc2ccc(Nc3ncc(F)c(-c4cc(F)c5nc(C)n(C(C)C)c5c4)n3)nc2)CC1`, the Potency was 146 nM (active) and 148 nM (active) in test [1]; 15800 nM (active) in test [2]; 4470 nM (active) in test [3].

As to `Cc1c(F)cccc1NC(=O)Nc1ccc(Cl)c(S(=O)(=O)[C@H]2CCCNC2)c1O`, the Potency entry in test [1] and in test [3] was “inactive” throughout. Also, the activity (max response) in test [2] is -7.46%.

Take `CC(=O)c1cc2c(o1)C(=O)c1ccccc1C2=O`: the Potency is 1.18 µM (active) in test [1], 3160 nM (active) in test [2] and 891 nM (active) in test [3].
